The nature of the test: qHTS for Inhibitors of Bloom's syndrome helicase (BLM): Thiazole Orange DNA Binding Counterscreen for SAR. Conditions: Potency: Thiazole orange DNA displacement. In outline:
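Compounds pintool-added to 50 nM unlabeled DNA with 100 nM thiazole orange; fluorescence (ex 480/em 530 nm) read after 15 min at room temperature. Dye displacement flags nonspecific DNA binders; inactivity is the desired outcome.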

Results filed as inconclusive are left out. Where a call stands in place of a potency, no number is given. Activity calls are given as the source filed them. The call rests on the fitted dose curve; in most records, active means well fitted curve in the direction sought with a large enough effect; inconclusive means small, poorly fitted or top-dose-only effect, or another doubt; inactive means no such curve, though single readings can be large or run the other way.

As to `O=C(Nc1ccc2c(c1)OCO2)Nc1nnc(-c2ccncc2)s1`, the Potency result is “inactive”.

Consider `N#Cc1cc(NC(=O)Nc2nnc(-c3ccncc3)s2)ccc1F`, for which the Potency entry was “inactive”.

With `O=S(=O)(Cc1ccc(Cl)c(Cl)c1)Nc1nnc(-c2ccncc2)s1`, the Potency result is “inactive”. Then `Cc1cc(NC(=O)Nc2nnc(-c3cccnc3)s2)ccc1F`, with “inactive”; and `CC(=O)c1ccc(NC(=O)Nc2nnc(-c3ccncc3)s2)cc1`, with “inactive”. The entry for `O=C(Nc1ccc(F)c(C(F)(F)F)c1)Nc1nnc(C2CCCCC2)s1` is “inactive”; for `c1ccc2[nH]c(Nc3nnc(-c4ccncc4)s3)nc2c1` it is “inactive”; for `N#Cc1ccc(NC(=O)Nc2nnc(-c3ccncc3)s2)cc1` it is “inactive”. Then `O=C(Nc1ccc2ccccc2c1)Nc1nnc(-c2ccc(Cl)cc2Cl)s1`, with “inactive”. Turning to `O=C(NCc1ccccc1)Nc1nnc(-c2ccncc2)s1`, the Potency entry is “inactive”. Take `N#Cc1cccc(NC(=O)Nc2nnc(-c3ccncc3)s2)c1`: the Potency entry is “inactive”. Turning to `Cc1ccc(-c2nnc(NC(=O)Nc3ccc4ccccc4c3)s2)cc1`, the Potency result was “inactive”. Then `Cc1cc(NC(=O)Nc2cccc(-c3ccncc3)n2)ccc1Cl`, with “inactive”; and `O=C(Nc1ccc(Cl)c(Cl)c1)Nc1nnc(NC2CCNCC2)s1`, with “inactive”; and `O=C(Nc1ccc(F)c(C(F)(F)F)c1)Nc1cccc(-c2ccncc2)n1`, with “inactive”.

Consider `O=C(NCc1ccc(Cl)c(Cl)c1)Nc1nnc(-c2ccncc2)s1`, for which the Potency result is “inactive”. The entry for `O=C(Nc1nnc(-c2ccncc2)s1)Oc1ccc2ccccc2c1` is “inactive”.

Regarding `O=C(Nc1ccc(Cl)cc1)Nc1nnc(-c2ccncc2)s1`, the Potency result is “inactive”. The entry for `Cc1cc(NC(=O)Nc2cccc(-c3ccncc3)n2)ccc1F` is “inactive”; for `O=C(Nc1ccc(-n2cncn2)c(F)c1)Nc1nnc(-c2ccncc2)s1` it is “inactive”; for `O=C(Cc1ccc2ccccc2c1)Nc1nnc(-c2ccncc2)s1` it is “inactive”.

On to `O=C(Nc1ccc(Cl)c(Cl)c1)Nc1nnc(-c2ccc(F)cc2)s1`, for which the Potency entry is “inactive”. The entry for `Cc1cnccc1-c1nnc(NC(=O)Nc2ccc(F)c(C(F)(F)F)c2)s1` is “inactive”; for `O=C(Nc1ccc(Cl)c(Cl)c1)Nc1nc(-c2ccncc2)cs1` it is “inactive”. Regarding `Cc1cc(NC(=O)Nc2nnc(C3CCCCC3)s2)ccc1Cl`, the Potency result is “inactive”. Then `O=C(Nc1ccc(-c2cn[nH]c2)c(C(F)(F)F)c1)Nc1nnc(-c2ccncc2)s1`, with “inactive”; and `CCOc1ccc(NC(=O)Nc2ccc(-c3nc4ccccc4[nH]3)cc2)cc1`, with “inactive”; and `O=C(Nc1cc(C(F)(F)F)cc(C(F)(F)F)c1)Nc1nnc(-c2ccncc2)s1`, with “inactive”. Then `O=C(Nc1ccc(-n2ccnc2)c(F)c1)Nc1nnc(-c2ccncc2)s1`, with “inactive”; and `COc1ccc(-c2nnc(NC(=O)Nc3ccc4ccccc4c3)s2)cc1OC`, with “inactive”. Then `O=C(Nc1ccc(Br)c(Br)c1)Nc1nnc(-c2cccnc2)s1`, with “inactive”; and `O=C(Nc1ccc(-n2cncn2)c(C(F)(F)F)c1)Nc1nnc(-c2ccncc2)s1`, with “inactive”. In the case of `O=C(Nc1ccc(Cl)nc1)Nc1nnc(-c2ccncc2)s1`, the Potency entry is “inactive”. Then `O=C(Nc1ccc(Cl)c(Cl)c1)N1CCN(c2ccncc2)CC1`, with “inactive”; and `O=C(Nc1cccc(C(F)(F)F)c1)Nc1nnc(-c2ccncc2)s1`, with “inactive”.

For `COc1ccc(OC)c(-c2nnc(NC(=O)Nc3ccc4ccccc4c3)s2)c1`, the Potency entry is “inactive”. For the compound `O=C(Nc1ccc(Cl)c(Cl)c1)Nc1ncc(-c2ccncc2)s1`, the Potency entry is “inactive”. The entry for `O=C(Nc1ccc(F)nc1)Nc1nnc(-c2ccncc2)s1` is “inactive”.

The record behind these values is PubChem BioAssay AID720550 (National Center for Advancing Translational Sciences (NCATS), 2013).
